Results published in the supplement of paper PMC6555819.

tested on: VDR:RXRa (NR concentration 270 nM, RXRa partner concentration 90 nM); experiment: PBM binding z-score (relative to random genomic background probes); higher = stronger binding; sequences stand for … in GC…GCGATTGACAGCGTAGAATGAAGG
Description: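 Protein-binding microarray (Agilent 4x180K custom design, double-stranded 60-nt probes: 5' GC cap, 34-nt variable region, 24-nt constant primer region; full probe sequence given). Purified or IVT nuclear receptor:RXRα heterodimers (3:1 NR:RXRα, mostly 270:90 nM) or homodimers were incubated for 1 h in PBS with 2% milk and no ligand, then detected with Alexa488 antibodies. Fluorescence from o1-orientation probes (~5 replicates averaged) was converted to z-scores against 500 random hg19 background probes. Variable regions are seed direct-repeat (DR0–DR5) sites, all their single-nucleotide variants and half-site ablations.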

For CAAACTAGGTCACGGGAAGGTCAAAGTCCGCATG, which PBM binding z-score is on record?
The PBM binding z-score was 6.27.

ATATGTAGGTTTAGGGTCATTCAGGTTGGTTCGC was tested. Which PBM binding z-score did it give?
Its PBM binding z-score is 5.54.

How did the PBM binding z-score turn out when ACTAGTTGGTCAGTTGAGGTCACACACAATTCGG was run?
Its PBM binding z-score is 4.65.

How did the PBM binding z-score turn out when TAGCCTAGGACAGATCGGGCCAGTATACGCTATA was run?
The PBM binding z-score was -0.85.

With CGAACTAGGTCAAGGGCAGTGAATCTCCGCACGC as the sequence, how does the PBM binding z-score read?
The PBM binding z-score was 1.4.

Which PBM binding z-score does the source give for CTACCATGGTGAACAAGGTCGTTGATTACTATTC here?
The PBM binding z-score was 3.04.

With CAAACTAGGTTACGAAAGGTCAAAGTCGAATGAC as the sequence, how does the PBM binding z-score read?
Its PBM binding z-score is 5.53.

Which PBM binding z-score does the source give for CAGACTAGGTCAAGGTCAAAGTCGGTTTGTGCCA here?
Its PBM binding z-score is 5.15.

With TCATATAGGTAAAGGTGAGAGTCGAACGATATGA as the sequence, how does the PBM binding z-score read?
The PBM binding z-score was 0.633.

With TAGGCTAGGTCATTCAGGGGCCAGTATAGAAAGC as the sequence, how does the PBM binding z-score read?
Its PBM binding z-score is 3.24.

Which PBM binding z-score does the source give for CCTGCTAGGTCACTGGTCAGCTAAAGCAGCTCGC here?
Its PBM binding z-score is 1.39.

CCTATTAGTTGACCATAAGGGCAGCCGAAGCTCG was tested. Which PBM binding z-score did it give?
Its PBM binding z-score is 0.304.

With TCATATAGGTAAATGCTAGGTGAAAGGCCGATCT as the sequence, how does the PBM binding z-score read?
Its PBM binding z-score is 0.727.

With AGTCAAAGCTCACTAGGTAACGTAAGATTCAGCT as the sequence, how does the PBM binding z-score read?
The PBM binding z-score was -0.551.

Which PBM binding z-score does the source give for TCTTGTAGATTAGCAGGTTAAGAAAGCTGGCCAA here?
Its PBM binding z-score is 0.63.

CCAACTGGGGCATAAGGTTACCATAAGCCAGCCC was tested. Which PBM binding z-score did it give?
The PBM binding z-score was 0.316.

With CCTACTGGGCCAAGAAGGTCATTGATGCCGATAA as the sequence, how does the PBM binding z-score read?
Its PBM binding z-score is 3.97.

For ATCGAAAGGTCGAGGTGGGTATAGAGAAAGGGAA, which PBM binding z-score is on record?
Its PBM binding z-score is 3.34.

Which PBM binding z-score does the source give for CAAACTAGGTAACCGGAAGGTCAAAGTCCGCATG here?
Its PBM binding z-score is 3.35.

Which PBM binding z-score does the source give for ATATGTACGTTAGCTGGGGTCATTCAGACTAGGC here?
The PBM binding z-score was 5.16.

How did the PBM binding z-score turn out when ACAGACTGGTGATGAAGGTAACTCAGGCTATCAT was run?
The PBM binding z-score was -0.35.

For GATACAGGGTCAGCAAGAGGCCAGAGTATGGAAA, which PBM binding z-score is on record?
The PBM binding z-score was 3.43.

Which PBM binding z-score does the source give for TCTGCGAGGTCAACGATGGTCAGCTAATCTGCTA here?
Its PBM binding z-score is 5.38.

For ATCGAAAGGTCGGGGTGAGTATAGAGAAAGGGAA, which PBM binding z-score is on record?
Its PBM binding z-score is 3.1.

How did the PBM binding z-score turn out when ATCTCTAGGTAAAATTCAGTGAAAGATCGATAGA was run?
The PBM binding z-score was 0.35.

For CCTACTGTGCCATCAGGTCATTGATATCAACGTT, which PBM binding z-score is on record?
The PBM binding z-score was 2.56.

TCTATTAGTTGATTAAGGCAACCGAAACAGCGGA was tested. Which PBM binding z-score did it give?
Its PBM binding z-score is 0.578.

For CCTTACGGGTCAAGTTTATAGCACGGGTGGTACG, which PBM binding z-score is on record?
The PBM binding z-score was 3.9.

With ATCGGAAGGTCGTGAGGTGAGTATACAGAAAGGC as the sequence, how does the PBM binding z-score read?
The PBM binding z-score was 2.1.

Which PBM binding z-score does the source give for AGTCAAAGTTCATCTAGGTAAGGTAAGATATGCT here?
Its PBM binding z-score is 4.6.

For TCTAGTTGGTCAAAGCTCACACACTCGAAATGCG, which PBM binding z-score is on record?
The PBM binding z-score was 0.632.

GCTAGCAGGCCACTTGGGTCACTCAATGACGGGC was tested. Which PBM binding z-score did it give?
Its PBM binding z-score is 0.83.

For TCTAGTTGCTCACGGAGGTCACACACGACGGGTA, which PBM binding z-score is on record?
The PBM binding z-score was 3.64.

Which PBM binding z-score does the source give for GTACCAAGGTGAATAGGTGGTTGATGAGTAGGCG here?
Its PBM binding z-score is -0.165.

For CCGACTGGGGCAAGGTTAGCATAACGCACAGCCA, which PBM binding z-score is on record?
Its PBM binding z-score is -0.429.

TCTCGGAGGACACGAAGATCAGAGCTTTCCAGAG was tested. Which PBM binding z-score did it give?
Its PBM binding z-score is -0.165.

How did the PBM binding z-score turn out when TATACAGGGTCAAAGGCAAGAGTACGAATGTCGA was run?
The PBM binding z-score was 4.61.

Which PBM binding z-score does the source give for ATACCAAGGTGATCATGAGGTCGTTGATACTAAC here?
The PBM binding z-score was 3.38.

How did the PBM binding z-score turn out when TCTTGTAGATCAGCAGGTTAAAAAAGCTGGCCAA was run?
The PBM binding z-score was 0.495.

Which PBM binding z-score does the source give for TCGAGTAGGATACCAATGGGGCATTCAGCTTTCT here?
The PBM binding z-score was -0.497.
